Experimental data taken from PubChem BioAssay (EPA / NIEHS).
Records with an inconclusive call do not appear. Activity calls are given as the source filed them. How the source made its calls, unless noted: active means hit-call score of the fitted dose curve at least 0.9, where 1 is the maximum; inconclusive means response in the unintended direction; inactive means score below 0.9.

Assays:
[1] = CCTE_Deisenroth_AIME_384WELL_CTox_Active: Cytotoxicity Assessment (CTOX) in CCTE's 384-well Estrogen Receptor Transactivation Assay with AIME metabolic competence (metabolism positive), Deisenroth Lab (AID 2284037);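 further: chemicals first conditioned 2 h by alginate-bound induced rat liver S9 before cells; activity means signal loss indicating cell death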
Method in brief: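 VM7Luc4E2 breast cells received medium pre-incubated 2 h with chemical over alginate microspheres holding induced male Sprague Dawley rat liver S9; viability read 24 h later by protease-substrate fluorescence. Loss of signal, bidirectional fit, 0.002–200 uM.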

[2] = CCTE_Deisenroth_AIME_384WELL_CTox_Inactive: Cytotoxicity Assessment (CTOX) in CCTE's 384-well Estrogen Receptor Transactivation Assay without AIME metabolic competence (metabolism negative), Deisenroth Lab (AID 2284039);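 further: cell viability via live-cell protease substrate cleaved to fluorescent probe; cells exposed 24 h to medium preincubated 2 h with alginate-water beads without S9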
Method in brief: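 Fluorescence from a live-cell protease substrate, read after 24 h in VM7Luc4E2 cells, indicated viability. Test medium came from a 2 h AIME step without hepatic S9 (alginate-water microspheres); concentrations spanned 0.002 - 200 uM, single technical replicate per run.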

[3] = biological target: Estrogen receptor (Homo sapiens) (UniProt P03372); assay: CCTE_Deisenroth_AIME_384WELL_LUC_Inactive: CCTE's 384-well Estrogen Receptor Transactivation Assay without AIME metabolic competence (ERTA luciferase; metabolism negative), Deisenroth Lab (AID 2284038);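 further: hits raise estrogen receptor luciferase signal so potencies reflect agonists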
Sequence of Estrogen receptor (Homo sapiens) (P03372 whole entry, looked up): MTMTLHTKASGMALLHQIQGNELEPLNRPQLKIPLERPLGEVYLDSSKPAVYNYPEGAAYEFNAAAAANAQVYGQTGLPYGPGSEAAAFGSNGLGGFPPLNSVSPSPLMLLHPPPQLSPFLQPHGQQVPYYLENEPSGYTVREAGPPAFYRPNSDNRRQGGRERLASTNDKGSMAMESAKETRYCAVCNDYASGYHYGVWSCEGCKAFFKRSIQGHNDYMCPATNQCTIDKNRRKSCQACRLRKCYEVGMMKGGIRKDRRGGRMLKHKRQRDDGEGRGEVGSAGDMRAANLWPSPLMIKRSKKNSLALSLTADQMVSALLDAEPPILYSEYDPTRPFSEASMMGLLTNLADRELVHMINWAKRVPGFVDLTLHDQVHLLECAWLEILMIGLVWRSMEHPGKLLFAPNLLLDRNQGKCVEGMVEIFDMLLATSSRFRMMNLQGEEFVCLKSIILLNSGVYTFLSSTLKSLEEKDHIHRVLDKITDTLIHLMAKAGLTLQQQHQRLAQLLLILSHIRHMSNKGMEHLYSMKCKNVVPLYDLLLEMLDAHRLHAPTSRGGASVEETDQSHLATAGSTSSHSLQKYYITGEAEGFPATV
Method in brief: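 Chemicals (10-point series, 0.002 - 200 uM) were incubated 2 hours with alginate-water microsphere lids lacking S9, then the conditioned medium was transferred to VM7Luc4E2 breast cells for 24 hour. Luciferase induction was read by bioluminescence, fitted upward relative to 17beta-estradiol.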

[4] = biological target: Estrogen receptor (Homo sapiens) (UniProt P03372); assay: CCTE_Deisenroth_AIME_384WELL_LUC_Shift: CCTE's 384-well Estrogen Receptor Transactivation Assay with AIME metabolic competence data shift (ERTA luciferase; difference in metabolism positive and negative), Deisenroth Lab (AID 2284041; active means hit-call score of the fitted dose curve at least 0.9, where 1 is the maximum; inactive means score below 0.9;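 further: shift is response with S9 minus without S9 so positive means metabolism raised ER signal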)
Method in brief: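 Here, parent compounds undergo 2 h phase I metabolism by PB/BNF-induced rat S9 before 24 h transactivation in VM7Luc4E2 cells; the curve models S9-positive minus S9-negative response over a 10-point series.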

[5] = CCTE_Shafer_MEA_dev_per_burst_spike_percent: CCTE's Neural Network Formation Assay for Percent of Spikes in a Burst, Shafer Lab (AID 2284032; active means hit-call score of the fitted dose curve at least 0.9, where 1 is the maximum; inactive means score below 0.9)
Method in brief: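 Rat primary cortical neurons on 16-electrode MEA wells, dosed from plating day 0 for 12 days with renewal on DIV 5 and 9; spikes-in-bursts percentage averaged over bursting electrodes, collapsed as AUC across days 5, 7, 9, 12; loss direction versus DMSO.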

[6] = CCTE_Shafer_MEA_dev_active_electrodes_number: CCTE's Neural Network Formation Assay for Number of Active Electrodes, Shafer Lab (AID 2284040)
Method in brief: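 Rat cortical primary cultures, 1.5 x 10^5 cells/well, PEI-coated MEA, laminin drop. Continuous exposure DIV 0–12; full media/compound change DIV 5, 9. Readout: electrodes with mean firing ≥5 spikes/min; AUC across days; loss vs DMSO.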

[7] = CCTE_Shafer_MEA_dev_burst_rate: CCTE's Neural Network Formation Assay for Burst Rate, Shafer Lab (AID 2284042; active means hit-call score of the fitted dose curve at least 0.9, where 1 is the maximum; inactive means score below 0.9)
Method in brief: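 Developmental network assay measuring how 12-day exposure of rat cortical neuron cultures alters bursting on extracellular MEA recordings. Values are AUC of well-mean burst rate across four recording days, relative to DMSO vehicle.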

[8] = CCTE_Shafer_MEA_dev_per_burst_interspike_interval: CCTE's Neural Network Formation Assay for Burst Interspike Interval, Shafer Lab (AID 2284044; active means hit-call score of the fitted dose curve at least 0.9, where 1 is the maximum; inactive means score below 0.9;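 further: mean spike spacing inside bursts as AUC over recordings on days 5 7 9 12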)
Method in brief: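 Mean interspike interval within single-electrode bursts, averaged over bursting electrodes, from rat cortical cultures on MEA plates recorded on days 5, 7, 9 and 12. Continuous compound exposure from plating; trapezoidal AUC fitted downward relative to DMSO.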

[9] = CCTE_Shafer_MEA_dev_burst_duration_mean: CCTE's Neural Network Formation Assay for Mean Burst Duration, Shafer Lab (AID 2284045; active means hit-call score of the fitted dose curve at least 0.9, where 1 is the maximum; inactive means score below 0.9)
Method in brief: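 Primary rat cortical neurons on PEI-coated 16-electrode MEA wells, exposed from plating through day 12 with compound renewed at DIV 5 and 9; spontaneous activity recorded days 5, 7, 9, 12. Well-mean burst duration collapsed as trapezoidal AUC, fitted for loss versus DMSO.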

[10] = CCTE_Shafer_MEA_dev_interburst_interval_mean: CCTE's Neural Network Formation Assay for Mean Interburst Interval, Shafer Lab (AID 2284046; active means hit-call score of the fitted dose curve at least 0.9, where 1 is the maximum; inactive means score below 0.9;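 further: well-mean interburst interval of bursting electrodes as AUC over four recording days; curve fitted for decrease in interburst interval relative to DMSO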)
Method in brief: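 Network formation assay in primary rat cortical cultures, exposed from DIV 0 to 12. Mean interburst interval per well, integrated as AUC over four recordings.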

[11] = CCTE_Shafer_MEA_dev_inter_network_spike_interval_mean: CCTE's Neural Network Formation Assay for Mean Inter-network Spike Interval, Shafer Lab (AID 2284047; active means hit-call score of the fitted dose curve at least 0.9, where 1 is the maximum; inactive means score below 0.9)
Method in brief: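 Compound was given at plating to primary rat cortical neurons and renewed with full medium changes on DIV 5 and 9. Extracellular activity was recorded on days 5, 7, 9, 12; AUC values were fitted for loss relative to DMSO control.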

[12] = CCTE_Shafer_MEA_dev_network_spike_number: CCTE's Neural Network Formation Assay for Number of Network Spikes, Shafer Lab (AID 2284048; active means hit-call score of the fitted dose curve at least 0.9, where 1 is the maximum; inactive means score below 0.9;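 further: synchronized bursts across electrodes counted on days 5 7 9 12 and integrated as AUC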)
Method in brief: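 Primary rat cortical neurons were seeded at 1.5 x 10^5 cells/well on PEI-coated 16-electrode MEA wells with laminin, exposed from plating day 0, compound renewed at DIV 5 and 9. Network spikes were recorded on days 5, 7, 9, 12 and summarized as trapezoidal AUC versus DMSO.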

[13] = CCTE_Shafer_MEA_dev_network_spike_peak: CCTE's Neural Network Formation Assay for Mean Number of Electrodes in Network Spike, Shafer Lab (AID 2284049; active means hit-call score of the fitted dose curve at least 0.9, where 1 is the maximum; inactive means score below 0.9)
Method in brief: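 Continuous 12-day exposure of rat cortical cultures, starting at plating, on MEA plates. Endpoint: electrodes participating in network-spike peaks, AUC across DIV 5–12, DMSO as negative control.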

[14] = CCTE_Shafer_MEA_dev_spike_duration_mean: CCTE's Neural Network Formation Assay for Mean Spike Duration, Shafer Lab (AID 2284051; active means hit-call score of the fitted dose curve at least 0.9, where 1 is the maximum; inactive means score below 0.9;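 further: mean network spike duration pooled as area under curve over DIV 5 to 12 recordings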)
Method in brief: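 With DMSO as baseline, loss of mean network spike duration was scored from extracellular recordings of rat cortical neurons on MEA plates. Exposure spanned plating to DIV 12; the four recording days were collapsed into one AUC value.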

[15] = CCTE_Shafer_MEA_dev_network_spike_duration_std: CCTE's Neural Network Formation Assay for Standard Deviation of Network Spike Duration, Shafer Lab (AID 2284052; active means hit-call score of the fitted dose curve at least 0.9, where 1 is the maximum; inactive means score below 0.9;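 further: area under curve of spike duration SD across recording days 5 to 12; hits are decreases in network spike duration SD versus DMSO vehicle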)
Method in brief: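 Developing networks of rat cortical neurons were exposed over twelve days in vitro on 48-well MEA plates. Trapezoidal AUC of recordings (DIV 5–12) was analysed for signal loss relative to DMSO vehicle.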

[16] = CCTE_Shafer_MEA_dev_per_network_spike_spike_number_mean: CCTE's Neural Network Formation Assay for Mean Number of Spikes in a Network Spike, Shafer Lab (AID 2284053; active means hit-call score of the fitted dose curve at least 0.9, where 1 is the maximum; inactive means score below 0.9)
Method in brief: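 First, rat cortical cells (1.5 x 10^5/well) were seeded onto MEA wells; second, dosing began at plating and was refreshed on DIV 5 and 9; finally, network-spike spike counts across DIV 5–12 were summarized as AUC.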

[17] = CCTE_Shafer_MEA_dev_per_network_spike_spike_percent: CCTE's Neural Network Formation Assay for Percent of Spikes in a Network Spike, Shafer Lab (AID 2284054; active means hit-call score of the fitted dose curve at least 0.9, where 1 is the maximum; inactive means score below 0.9)
Method in brief: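 Primary rat cortical neurons on 16-electrode MEA wells (PEI-coated, laminin at plating), exposed from day 0 with renewal at DIV 5 and 9; spikes within 0.05 s of network-spike peaks over total spikes, AUC across days 5, 7, 9, 12.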

[18] = CCTE_Shafer_MEA_dev_bursting_electrodes_number: CCTE's Neural Network Formation Assay for Number of Bursting Electrodes, Shafer Lab (AID 2284043)
Method in brief: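 Primary rat cortical neurons were cultured on PEI-coated 48-well MEA plates (16 electrodes/well) and exposed from plating through day 12, with compound renewed at feeds on DIV 5 and 9. Electrodes bursting ≥1 per 2 min were counted on DIV 5, 7, 9, 12; trapezoidal AUC taken.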

Nc1ccc(N)c2c1C(=O)c1ccccc1C2=O
AC50 [1]: 52 µM (active)
AC50 [2]: 28.9 µM (active)

CC(C)CCCCCCc1ccc(OCCOCCO)cc1
outcome [1]: inactive
outcome [3]: inactive
outcome [2]: inactive
outcome [4]: inactive

CS(C)=O
outcome [1]: inactive

COc1ccccc1N=Nc1c(S(=O)(=O)O)cc2cc(S(=O)(=O)O)cc(NC(C)=O)c2c1O
outcome [1]: inactive
AC50 [2]: 42.9 µM (active)

CCNCCO
outcome [1]: inactive

FC(F)(F)COCC(F)(F)F
outcome [5]: inactive
outcome [6]: inactive
outcome [7]: inactive
outcome [8]: inactive
outcome [9]: inactive
outcome [10]: inactive
outcome [11]: inactive
outcome [12]: inactive
outcome [13]: inactive
outcome [14]: inactive
outcome [15]: inactive
outcome [16]: inactive
outcome [17]: inactive

CCCCCCC(C)(C)S
outcome [1]: inactive
outcome [2]: inactive

CCCCC(CC)COC(C)=O (stereo not given)
outcome [1]: inactive

CCCCCCCCSCCO
outcome [1]: inactive
outcome [2]: inactive

Nc1ccc2cc(S(=O)(=O)O)cc(O)c2c1N=Nc1ccccc1C(F)(F)F
AC50 [1]: 46.4 µM (active)
AC50 [2]: 38.2 µM (active)

CCCCCCCCCCCC(=O)OCC(O)CO (stereo not given)
AC50 [1]: 0.0666 µM (active)
outcome [3]: inactive
outcome [2]: inactive
outcome [4]: inactive

O=[N+]([O-])c1ccc(O)cc1C(F)(F)F
AC50 [1]: 62.2 µM (active)
AC50 [2]: 34.9 µM (active)

O=C1OC(=O)c2c(Cl)c(Cl)c(Cl)c(Cl)c21
outcome [1]: inactive
outcome [2]: inactive

CCC(=O)O[C@@H]1C[C@H]2CC[C@]1(C)C2(C)C
outcome [1]: inactive

CN(C)CCOC(C)(c1ccccc1)c1ccccn1 (stereo not given)
outcome [5]: inactive
outcome [6]: inactive
outcome [7]: inactive
outcome [18]: inactive
outcome [8]: inactive
outcome [9]: inactive
outcome [10]: inactive
outcome [11]: inactive
outcome [12]: inactive
outcome [13]: inactive
outcome [14]: inactive
outcome [15]: inactive
outcome [16]: inactive
outcome [17]: inactive

CC(C)CC(C)CC(O)CC(C)C (stereo not given)
outcome [1]: inactive
outcome [2]: inactive
